# Reference: PubChem BioAssay (Tox21)
# Values joined by “and” are separate entries in the source; they are usually repeats but may differ in a detail not shown here. Identical values can stand only once. Results filed as inconclusive are left out. Where a call stands in place of a potency, no number is given. Some structures have more than one record in an assay (separate samples or runs), and their calls can disagree. Active and inactive are the calls of the source. The call rests on the fitted dose curve; in most records, active means well fitted curve in the direction sought with a large enough effect in the repeat runs; inconclusive means weak or mixed curves; inactive means no such curve, though single readings can be large; an effect the other way counts as inactive or inconclusive.
# Experiments:
# [1] = qHTS RealTime-Glo MT Cell Viability Assay in HepG2 cells - 40 hour (AID 1224870); further: nearly all actives have a fitted effect of over 50% in size
# Outline: (§1)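 HepG2 cells mixed with RealTime-Glo MT reagents (NanoLuc plus cell-permeant prosubstrate) were seeded at 600 cells/well, incubated 5 h at 37 C/5% CO2, then pinned with compounds in DMSO; nonlytic luminescence tracked viability during 40 h treatment.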
# [2] = A CellTox Green Cytotoxicity Assay to monitor cytotoxicity in HEK293 cells - 40 hour (AID 1224871); further: nearly all actives have a fitted effect of over 45% in size; further: potency means the concentration at half of the fitted maximal effect
# Outline: (§2)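 Nonlytic real-time cytotoxicity: HEK293 + CellTox Green reagent plated, 5 h preincubation, pintool compound addition (23 nL in DMSO), 37 C for 40 h, fluorescence measured at successive time points.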
# [3] = qHTS RealTime-Glo MT Cell Viability Assay in HEK293 cells - 40 hour (AID 1224874); conditions: RealTime-Glo luminescence; max response: stronger effect = lower value; further: nearly all actives have a fitted effect of over 50% in size; further: potency means the concentration at half of the fitted maximal effect
# Outline: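 Cells were seeded together with NanoLuc luciferase and a prosubstrate that viable cells reduce to a luciferase substrate. After a 5 h incubation at 37 C/5% CO2, compounds were added and luminescence was measured repeatedly during 40 h of treatment.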
# [4] = A CellTox Green Cytotoxicity Assay to monitor cytotoxicity in HEK293 cells - 24 hour (AID 1224875); further: series mostly up to about 77 µM; nearly all actives have a fitted effect of over 45% in size
# Outline: as §2
# [5] = A CellTox Green Cytotoxicity Assay to monitor cytotoxicity in HepG2 cells - 16 hour (AID 1224876); further: nearly all actives have a fitted effect of over 45% in size; further: potency means the concentration at half of the fitted maximal effect
# Outline: (§3)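 Read-out is fluorescence of a cyanine dye excluded from live cells that stains DNA of dead HepG2 cells, with signal proportional to cytotoxicity. Plates were read at 0, 8, 16, 24, 32 and 40 h after compound addition.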
# [6] = qHTS RealTime-Glo MT Cell Viability Assay in HepG2 cells - 32 hour (AID 1224877); further: nearly all actives have a fitted effect of over 55% in size
# Outline: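 HepG2 cells were seeded at 600 cells/well together with NanoLuc luciferase and a cell-permeant prosubstrate, preincubated 5 h at 37 C/5% CO2, then pin-dosed with compounds in DMSO. Nonlytic luminescence from viable cells was read at each time point.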
# [7] = A CellTox Green Cytotoxicity Assay to monitor cytotoxicity in HepG2 cells - 24 hour (AID 1224878); further: nearly all actives have a fitted effect of over 45% in size
# Outline: as §3
# [8] = A CellTox Green Cytotoxicity Assay to monitor cytotoxicity in HepG2 cells - 40 hour (AID 1224879); further: nearly all actives have a fitted effect of over 40% in size; further: potency means the concentration at half of the fitted maximal effect
# Outline: as §3
# [9] = qHTS RealTime-Glo MT Cell Viability Assay in HepG2 cells - 8 hour (AID 1224873); further: nearly all actives have a fitted effect of over 55% in size
# Outline: as §1
# [10] = qHTS RealTime-Glo MT Cell Viability Assay in HEK293 cells - 16 hour (AID 1224872); further: nearly all actives have a fitted effect of over 50% in size; further: potency means the concentration at half of the fitted maximal effect
# Outline: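 HEK293 cells were seeded at 600 cells/well together with NanoLuc luciferase and cell-permeant prosubstrate, preincubated 5 h at 37 C/5% CO2, then given compound in DMSO by pintool. Luminescence from viable-cell prosubstrate reduction was read repeatedly over 40 h.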
smiles,measurement,setting,value
CCOC(=O)[C@H](CCc1ccccc1)N[C@@H](C)C(=O)N1[C@H](C(=O)O)C[C@@H]2CCC[C@@H]21,Potency,[1],inactive
same,Potency,[2],inactive
same,max response,[3],6.09% (inactive)
same,Potency,[4],inactive
same,Potency,[5],inactive
same,Potency,[6],inactive
same,Potency,[7],inactive
same,Potency,[8],inactive
C[C@](N)(Cc1ccc(O)cc1)C(=O)O,"activity change, negative = cytotoxic",[1],4.28% [at 6.97 µM] (inactive)
same,cytotoxicity increase,[2],1.26% [at 6.97 µM] (inactive)
same,"viability change, negative = cytotoxic",[9],1.11% [at 6.97 µM] (inactive)
same,max response,[3],0.763% (inactive)
same,activity change,[4],"2.77% [at 6.97 µM, stronger effect = higher value] (inactive)"
same,cytotoxicity increase,[5],-1.17% [at 6.97 µM] (inactive)
same,"activity change, negative = cytotoxic",[6],3.47% [at 6.97 µM] (inactive)
same,cytotoxicity,[7],-1.48% [at 6.97 µM] (inactive)
same,cytotoxicity increase,[8],-2.6% [at 6.97 µM] (inactive)
CC/C=C\CC/C=C/CO,Potency,[1],inactive
same,Potency,[10],inactive
same,Potency,[9],inactive
same,max response,[3],6.89% (inactive)
same,Potency,[4],inactive
same,Potency,[5],inactive
same,Potency,[6],inactive
same,Potency,[7],inactive
same,Potency,[8],inactive
O=C1NC(=O)[C@@]2(CCOc3ccc(F)cc32)N1,Potency,[1],inactive
same,Potency,[2],inactive
same,Potency,[9],inactive
same,max response,[3],10% (inactive)
same,Potency,[5],inactive
same,Potency,[6],inactive
same,Potency,[7],inactive
same,Potency,[8],inactive
C=C(C)C(=O)OCCCCCCCC(C)C,Potency,[1],inactive
same,Potency,[2],inactive
same,Potency,[4],inactive
same,Potency,[5],inactive
same,Potency,[6],inactive
same,Potency,[7],inactive
same,Potency,[8],inactive
CCO[Si](CCC1CCC2OC2C1)(OCC)OCC (stereo not drawn),Potency,[1],inactive
same,Potency,[10],inactive
same,Potency,[9],inactive
same,max response,[3],14.1% (inactive)
same,Potency,[4],inactive
same,Potency,[5],inactive
same,Potency,[6],inactive
same,Potency,[7],inactive
same,Potency,[8],inactive
CC(C)(CC(=O)O)C(=O)O,Potency,[1],inactive
same,Potency,[10],inactive
same,Potency,[9],inactive
same,max response,[3],0.211% (inactive)
same,Potency,[4],inactive
same,Potency,[5],inactive
same,Potency,[6],inactive
same,Potency,[7],inactive
O=C(O)CCCl,Potency,[1],inactive
same,Potency,[10],inactive
same,Potency,[9],inactive
same,max response,[3],13% (inactive)
same,Potency,[4],inactive
same,Potency,[5],inactive
same,Potency,[6],inactive
same,Potency,[7],inactive
same,Potency,[8],inactive
NS(=O)(=O)c1cc2c(cc1Cl)NC(C1CC3C=CC1C3)NS2(=O)=O (stereo not drawn),Potency,[1],inactive
same,Potency,[2],inactive
same,Potency,[9],inactive
same,Potency,[4],inactive
same,Potency,[5],inactive
same,Potency,[6],inactive
same,Potency,[7],inactive
same,Potency,[8],inactive
CN1CCC(=C2c3ccccc3CC(=O)c3sccc32)CC1,Potency,[1],inactive
same,Potency,[2],inactive
same,Potency,[9],inactive
same,max response,[3],-28.2% (inactive)
same,Potency,[5],inactive
same,Potency,[6],inactive
same,Potency,[7],inactive
same,Potency,[8],inactive
CC(C)NC(=O)NC(C)C,Potency,[1],inactive
same,Potency,[2],inactive
same,Potency,[9],inactive
same,max response,[3],4.41% (inactive)
same,Potency,[5],inactive
same,Potency,[6],inactive
same,Potency,[7],inactive
same,Potency,[8],inactive
NS(=O)(=O)c1cc(C(=O)O)cc(N2CCCC2)c1Oc1ccccc1,Potency,[1],inactive
same,Potency,[2],inactive
same,Potency,[9],inactive
same,max response,[3],-15.6% (inactive)
same,Potency,[4],inactive
same,Potency,[5],inactive
same,Potency,[6],inactive
same,Potency,[7],inactive
same,Potency,[8],inactive
O=c1cc(-c2ccccc2)oc2ccccc12,Potency,[1],inactive
same,Potency,[10],19.5 µM (active) and 6.88 µM (active)
same,Potency,[9],inactive
same,Potency,[3],11 µM (active) and 14.8 µM (active)
same,Potency,[4],inactive
same,Potency,[5],inactive
same,Potency,[6],inactive
same,Potency,[7],inactive
same,Potency,[8],inactive and 43.6 µM (active)
COC(=O)c1c(Cl)c(Cl)c(C(=O)OC)c(Cl)c1Cl,Potency,[1],inactive
same,Potency,[2],inactive and 38.9 µM (active)
same,Potency,[9],inactive
same,Potency,[5],inactive and 77.6 nM (active)
same,Potency,[6],inactive
same,Potency,[7],inactive
COC(=O)c1cc(C(=O)OC)cc(S(=O)(=O)O)c1,Potency,[1],inactive
same,Potency,[2],inactive
same,Potency,[9],inactive
same,max response,[3],-1.13% (inactive)
same,Potency,[4],inactive
same,Potency,[5],inactive
same,Potency,[6],inactive
same,Potency,[7],inactive
same,Potency,[8],inactive
Cc1ccc(C#N)cc1,Potency,[1],inactive
same,Potency,[2],inactive
same,Potency,[9],inactive
same,max response,[3],6.96% (inactive)
same,Potency,[4],inactive
same,Potency,[5],inactive
same,Potency,[6],inactive
same,Potency,[7],inactive
same,Potency,[8],inactive
O=Cc1cccc([N+](=O)[O-])c1,Potency,[1],inactive
same,Potency,[10],inactive
same,Potency,[9],inactive
same,max response,[3],5.4% (inactive)
same,Potency,[4],inactive
same,Potency,[5],inactive
same,Potency,[6],inactive
same,Potency,[7],inactive
same,Potency,[8],inactive
N[C@H](C(=O)O)c1ccc(O)cc1,"activity change, negative = cytotoxic",[1],1.99% [at 15.8 µM] (inactive)
same,Potency,[2],inactive
same,"viability change, negative = cytotoxic",[9],0.244% [at 15.8 µM] (inactive)
same,max response,[3],2.28% (inactive)
same,activity change,[4],"0.19% [at 15.8 µM, stronger effect = higher value] (inactive)"
same,cytotoxicity increase,[5],-12.1% [at 15.8 µM] (inactive)
same,"activity change, negative = cytotoxic",[6],3.27% [at 15.8 µM] (inactive)
same,cytotoxicity,[7],-8.13% [at 15.8 µM] (inactive)
same,cytotoxicity increase,[8],-4.58% [at 15.8 µM] (inactive)
Cc1ccc(=O)n(-c2ccccc2)c1,Potency,[1],inactive
same,Potency,[10],inactive
same,Potency,[9],inactive
same,max response,[3],1.08% (inactive)
same,Potency,[4],inactive
same,Potency,[5],inactive
same,Potency,[6],inactive
same,Potency,[7],inactive
same,Potency,[8],inactive
COc1ccc2c(c1)CCCC2=O,Potency,[1],inactive
same,Potency,[10],inactive
same,Potency,[9],inactive
same,max response,[3],0.353% (inactive)
same,Potency,[4],inactive
same,Potency,[5],inactive
same,Potency,[6],inactive
same,Potency,[7],inactive
same,Potency,[8],inactive
O=c1[nH]c(=O)n([C@H]2C[C@H](O)[C@@H](CO)O2)cc1I,Potency,[1],inactive
same,Potency,[2],inactive
same,Potency,[9],inactive
same,max response,[3],5.93% (inactive)
same,Potency,[4],inactive
same,Potency,[5],inactive
same,Potency,[6],inactive
same,Potency,[7],inactive
same,Potency,[8],inactive
